# Measured values from PubChem BioAssay (Tox21).
# A number with no mark means an inactive call. Entries that show only a call come without a potency. Activity calls are given as the source filed them. Unless noted, calls come from the whole dose curve; as a rule, active = well fitted curve in the direction sought with a large enough effect in the repeat runs; inconclusive = weak or mixed curves; inactive = no such curve, though single readings can be large; an effect the other way counts as inactive or inconclusive.
# Columns and labels:
# [1] = qHTS assay to identify small molecule antagonists of the glucocorticoid receptor (GR) signaling pathway - cell viability counter screen (AID 720693); note: nearly all actives have a fitted effect of over 55% in size
# [2] = qHTS assay for identifying genotoxic compounds that show differential cytotoxicity against isogenic chicken DT40 cell lines with known DNA damage response pathways - Rev3 mutant cell line (AID 743014); note: nearly all actives have a fitted effect of over 55% in size; note: potency is the fitted concentration of half-maximal effect
# [3] = qHTS assay for identifying genotoxic compounds that show differential cytotoxicity against isogenic chicken DT40 cell lines with known DNA damage response pathways - Rad54/Ku70 mutant cell line (AID 743015); note: nearly all actives have a fitted effect of over 60% in size; note: potency is the fitted concentration of half-maximal effect
# [4] = qHTS assay to identify small molecule antagonists of the androgen receptor (AR) signaling pathway - cell viability counter screen (AID 743033; note: nearly all actives have a fitted effect of over 45% in size)
# [5] = qHTS assay to identify small molecule antagonists of the androgen receptor (AR) signaling pathway using the MDA cell line - cell viability counter screen (AID 743041; note: nearly all actives have a fitted effect of over 45% in size)
# Method in brief: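 MDA-kb2 AR-luc cells (MMTV-luciferase, AR/GR responsive) treated with compounds plus R1881 agonist for 16 h at 37C. CellTiter-Fluor added at 15.5 h; fluorescence read after 30 min in the same wells.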
# [6] = qHTS assay to identify small molecule antagonists of the thyroid receptor (TR) signaling pathway - cell viability counter screen (AID 743064); note: nearly all actives have a fitted effect of over 50% in size; note: potency is the fitted concentration of half-maximal effect
# Method in brief: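 Counter screen for cytotoxicity: compound plus T3 (1 nM final) on GH3.TRE-Luc cells, 23.5 h at 37 °C, then fluorescence viability readout with CellTiter-Fluor.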
# [7] = system: thyroid hormone receptor (rat, GH3 cells); assay: qHTS assay to identify small molecule agonists of the thyroid receptor (TR) signaling pathway (AID 743066; calls by dose curve; note: potency is the fitted concentration of half-maximal effect)
# [8] = target: Estrogen receptor (Homo sapiens) (UniProt P03372); assay: qHTS assay to identify small molecule antagonists of the estrogen receptor alpha (ER-alpha) signaling pathway (AID 743069; active = well fitted curve in the direction sought with a large enough effect in the signal ratio in the repeat runs, not every such curve was filed as active; inconclusive = weak or mixed curves, or effect the other way; inactive = no such curve, though single readings can be large or run the other way; the % refers to the signal ratio; note: potency is the fitted concentration of half-maximal effect)
# Estrogen receptor (Homo sapiens), sequence (P03372 whole entry, looked up): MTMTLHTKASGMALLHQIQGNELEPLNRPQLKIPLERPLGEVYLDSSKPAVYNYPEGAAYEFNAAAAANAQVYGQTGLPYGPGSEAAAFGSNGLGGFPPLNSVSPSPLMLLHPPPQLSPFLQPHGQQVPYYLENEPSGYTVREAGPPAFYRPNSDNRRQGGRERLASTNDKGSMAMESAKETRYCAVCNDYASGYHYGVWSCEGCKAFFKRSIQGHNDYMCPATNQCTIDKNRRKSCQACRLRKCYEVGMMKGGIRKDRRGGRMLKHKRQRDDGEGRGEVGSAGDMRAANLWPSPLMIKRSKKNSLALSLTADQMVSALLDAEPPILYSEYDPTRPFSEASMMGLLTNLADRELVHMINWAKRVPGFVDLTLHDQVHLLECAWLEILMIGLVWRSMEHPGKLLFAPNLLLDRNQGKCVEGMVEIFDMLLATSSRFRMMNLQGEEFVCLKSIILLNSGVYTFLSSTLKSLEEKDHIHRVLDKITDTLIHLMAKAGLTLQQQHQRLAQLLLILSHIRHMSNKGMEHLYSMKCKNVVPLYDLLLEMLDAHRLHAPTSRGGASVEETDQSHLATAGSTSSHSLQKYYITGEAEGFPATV
# Method in brief: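 HEK293 ER-alpha-UAS-bla GripTite cells, held overnight in 2% charcoal-stripped FBS, 5,000 cells/well, preincubated 4 h, then compound plus 17beta-estradiol for 18 h at 37C. Beta-lactamase read by LiveBLAzer B/G FRET substrate, 2 h at room temperature.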
# [9] = qHTS assay to identify small molecule antagonists of the estrogen receptor alpha (ER-alpha) signaling pathway - cell viability counter screen (AID 743074; calls by dose curve;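 note: HEK293 cells carrying ER-alpha-UAS-bla reporter stimulated with 17beta-estradiol; nearly all actives have a fitted effect of over 45% in size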)
# [10] = target: Estrogen receptor (Homo sapiens) (UniProt P03372); assay: qHTS assay to identify small molecule agonists of the estrogen receptor alpha (ER-alpha) signaling pathway (AID 743075; calls by dose curve)
# [11] = target: Estrogen receptor (Homo sapiens) (UniProt P03372); assay: qHTS assay to identify small molecule agonists of the estrogen receptor alpha (ER-alpha) signaling pathway using the BG1 cell line (AID 743079); details: BG1Luc4E2 cells, ERE-luciferase agonist, 22 h; activation: at 70.3 µM (top of the series); note: nearly all actives have a fitted effect of over 20% in size; note: potency is the fitted concentration of half-maximal effect
# [12] = qHTS assay to identify small molecule antagonists of the estrogen receptor alpha (ER-alpha) signaling pathway using the BG1 cell line - cell viability counter screen (AID 743081);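 note: compound given together with 17beta-estradiol as the ER stimulus; nearly all actives have a fitted effect of over 45% in size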
# Aromatase (Homo sapiens) = Aromatase (Homo sapiens) (UniProt P11511); assay: qHTS assay to identify aromatase inhibitors (AID 743083); note: nearly all actives have a fitted effect of over 55% in size; note: potency is the fitted concentration of half-maximal effect
# Aromatase (Homo sapiens), sequence (P11511 whole entry, looked up): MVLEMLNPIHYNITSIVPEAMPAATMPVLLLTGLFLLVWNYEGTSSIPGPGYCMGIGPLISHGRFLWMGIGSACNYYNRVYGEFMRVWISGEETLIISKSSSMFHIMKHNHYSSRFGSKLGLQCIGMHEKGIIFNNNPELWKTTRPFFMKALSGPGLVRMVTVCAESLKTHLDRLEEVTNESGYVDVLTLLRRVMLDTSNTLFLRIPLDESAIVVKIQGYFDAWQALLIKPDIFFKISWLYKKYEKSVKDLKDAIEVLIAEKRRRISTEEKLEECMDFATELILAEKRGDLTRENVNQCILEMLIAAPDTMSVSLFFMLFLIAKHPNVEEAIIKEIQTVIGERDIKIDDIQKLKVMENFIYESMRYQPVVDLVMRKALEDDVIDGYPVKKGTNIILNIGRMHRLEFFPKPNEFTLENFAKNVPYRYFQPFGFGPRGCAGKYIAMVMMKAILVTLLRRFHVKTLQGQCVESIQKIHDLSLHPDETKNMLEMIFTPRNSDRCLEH
# [13] = qHTS assay for identifying genotoxic compounds that show differential cytotoxicity against isogenic chicken DT40 cell lines with known DNA damage response pathways - wild type cell line (AID 743012); note: nearly all actives have a fitted effect of over 60% in size; note: potency is the fitted concentration of half-maximal effect
# Method in brief: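 Parental DNA repair-proficient DT40 cells, 300 per well, were pre-incubated ~0.5 h at 37 C/5% CO2, pin-dosed with compounds in DMSO, then incubated 40 h. Viability was read as CellTiter-Glo luminescence after 30 min at room temperature.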
# [14] = target: Androgen receptor (Homo sapiens) (UniProt P10275); assay: qHTS assay to identify small molecule agonists of the androgen receptor (AR) signaling pathway (AID 743036; active = well fitted activation curve with a large enough effect in the signal ratio in the repeat runs, with a control signal flat, not every such curve was filed as active; inconclusive = weak or mixed curves, or effect the other way; inactive = no such curve, though single readings can be large or run the other way; the % refers to the signal ratio)
# Androgen receptor (Homo sapiens), sequence (P10275 whole entry, looked up): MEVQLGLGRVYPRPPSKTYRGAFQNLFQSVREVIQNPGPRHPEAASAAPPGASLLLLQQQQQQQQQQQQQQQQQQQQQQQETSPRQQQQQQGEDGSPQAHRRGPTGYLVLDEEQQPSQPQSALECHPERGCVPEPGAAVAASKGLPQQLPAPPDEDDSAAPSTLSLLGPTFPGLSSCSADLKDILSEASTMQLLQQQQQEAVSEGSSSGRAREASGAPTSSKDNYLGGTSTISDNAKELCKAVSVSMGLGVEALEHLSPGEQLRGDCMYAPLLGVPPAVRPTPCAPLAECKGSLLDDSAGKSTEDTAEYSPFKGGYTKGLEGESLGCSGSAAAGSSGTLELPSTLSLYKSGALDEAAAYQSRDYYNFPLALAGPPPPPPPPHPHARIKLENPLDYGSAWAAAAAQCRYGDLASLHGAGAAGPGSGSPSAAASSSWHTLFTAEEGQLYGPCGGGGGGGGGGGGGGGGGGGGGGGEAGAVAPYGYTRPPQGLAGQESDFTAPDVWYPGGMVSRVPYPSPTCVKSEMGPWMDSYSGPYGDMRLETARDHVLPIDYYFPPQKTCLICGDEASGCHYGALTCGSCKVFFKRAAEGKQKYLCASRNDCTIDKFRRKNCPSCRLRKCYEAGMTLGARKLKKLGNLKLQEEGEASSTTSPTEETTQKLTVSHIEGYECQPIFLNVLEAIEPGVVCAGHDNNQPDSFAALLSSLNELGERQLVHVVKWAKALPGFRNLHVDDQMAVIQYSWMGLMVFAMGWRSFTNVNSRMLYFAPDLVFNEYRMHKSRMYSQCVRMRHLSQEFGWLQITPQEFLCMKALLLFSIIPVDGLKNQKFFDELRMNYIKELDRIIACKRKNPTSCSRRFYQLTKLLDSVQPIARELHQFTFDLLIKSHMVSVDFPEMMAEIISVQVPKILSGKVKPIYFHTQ
# Method in brief: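 In this Tox21 qHTS, 2,000 HEK293 AR-bla cells per well were incubated with compounds for 16 h at 37C and 5% CO2. Fluorescence intensity was recorded 2 h after adding LiveBLAzer B/G FRET substrate at room temperature.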
# [15] = target: Androgen receptor (Homo sapiens) (UniProt P10275); assay: qHTS assay to identify small molecule antagonists of the androgen receptor (AR) signaling pathway using the MDA cell line (AID 743042; note: nearly all actives have a fitted effect of over 55% in size; note: potency is the fitted concentration of half-maximal effect)
# Method in brief: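 MDA-kb2 breast carcinoma cells carrying MMTV-luciferase (AR/GR responsive) were co-treated with compounds and the agonist R1881 for 16 h at 37C. Inhibition read as ONE-Glo luminescence; CellTiter-Fluor fluorescence measured in parallel for cytotoxicity.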
# [16] = qHTS assay to identify small molecule antagonists of the thyroid receptor (TR) signaling pathway (AID 743065); note: nearly all actives have a fitted effect of over 55% in size; note: potency is the fitted concentration of half-maximal effect
# Method in brief: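 GH3.TRE-Luc rat pituitary cells (two TREs driving luciferase) were dosed with compound, then stimulated with 1 nM T3 (final) for 23.5 h at 37 C. ONE-Glo luminescence was the read-out, with CellTiter-Fluor fluorescence as the cytotoxicity counter-screen.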
# [17] = target: Androgen receptor (Homo sapiens) (UniProt P10275); assay: qHTS assay to identify small molecule antagonists of the androgen receptor (AR) signaling pathway (AID 743035; active = well fitted inhibition curve with a large enough effect in the signal ratio in the repeat runs, not every such curve was filed as active; inconclusive = weak or mixed curves, or effect the other way; inactive = no such curve, though single readings can be large or run the other way; the % refers to the signal ratio; note: potency is the fitted concentration of half-maximal effect)
# Method in brief: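 HEK293 cells stably carrying a UAS-driven beta-lactamase reporter (AR-UAS-bla GripTite) were plated for 4 h at 37C, then given compound and the agonist R1881 and incubated 16 h. Reporter activity was read by LiveBLAzer B/G FRET fluorescence after 2 h at room temperature.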
# [18] = qHTS assay to identify small molecule antagonists of the estrogen receptor alpha (ER-alpha) signaling pathway using the BG1 cell line (AID 743080; calls by dose curve;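 note: BG1 cells stimulated with 17beta-estradiol alongside compound; nearly all actives have a fitted effect of over 25% in size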; note: potency is the fitted concentration of half-maximal effect)
# Method in brief: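 Readout is ONE-Glo luminescence, taken 30 min at room temperature after reagent addition, preceded by a CellTiter-Fluor viability read; BG1-Luc-4E2 cells had received compound and 17beta-estradiol for 21.5 h at 37 C.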
structure (smiles),measurement,setting,value
O=P(Cl)(Cl)Cl,Potency,[1],inactive
same,Potency,[2],inactive
same,Potency,[3],inactive
same,Potency,[4],inactive
same,Potency,[5],inactive
same,Potency,[6],inactive
same,Potency,[7],inactive
same,Potency,[8],inactive
same,Potency,[9],inactive
same,Potency,[10],inactive
same,Potency,[11],inactive
same,Potency,[12],inactive
same,Potency,Aromatase (Homo sapiens),inactive
CCOP(=S)(OCC)SC(CCl)N1C(=O)c2ccccc2C1=O (stereo not drawn),Potency,[1],inactive
same,Potency,[13],48.6 µM (active)
same,Potency,[2],43.3 µM (active)
same,Potency,[3],61.1 µM (active)
same,outcome,[14],inactive
same,Potency,[5],inactive
same,Potency,[15],61.1 µM (active)
same,Potency,[7],inactive
same,Potency,[9],inactive
same,Potency,Aromatase (Homo sapiens),inactive
Cc1ccccc1OP(=O)(Oc1ccccc1C)Oc1ccccc1C,Potency,[1],inactive
same,Potency,[2],54.7 µM (active)
same,Potency,[3],30.8 µM (active)
same,Potency,[4],inactive
same,Potency,[5],inactive
same,Potency,[15],inactive
same,Potency,[6],54.7 µM (active)
same,Potency,[10],inactive
same,Potency,[11],3.87 µM (active)
same,Potency,[12],inactive
CC(Cc1ccc(OCC(=O)O)cc1)NCC(O)c1csc(C(F)(F)F)n1 (stereo not drawn),Potency,[1],inactive
same,Potency,[2],inactive
same,Potency,[3],inactive
same,Potency,[4],inactive
same,Potency,[5],inactive
same,Potency,[6],inactive
same,Potency,[16],inactive
same,Potency,[7],77 µM (active)
same,Potency,[8],inactive
same,Potency,[9],inactive
same,Potency,[10],inactive
same,Potency,[11],inactive
same,Potency,[12],inactive
same,Potency,Aromatase (Homo sapiens),inactive
COP(=O)(OC)O/C(=C\Cl)c1cc(Cl)c(Cl)cc1Cl,Potency,[1],inactive
same,Potency,[13],17.2 µM (active)
same,Potency,[2],30.6 µM (active)
same,Potency,[3],17.2 µM (active)
same,Potency,[17],21.9 µM (active)
same,outcome,[14],inactive
same,Potency,[5],inactive
same,Potency,[15],54.5 µM (active)
same,Potency,[16],27.3 µM (active)
same,Potency,[7],inactive
same,Potency,[8],24.5 µM [inconclusive] (active)
same,Potency,[18],68.6 µM (active)
same,Potency,[12],inactive
same,Potency,Aromatase (Homo sapiens),30.6 µM (active)
c1cc[n+]2c(c1)-c1cccc[n+]1CC2,Potency,[1],inactive
same,Potency,[13],3.35 µM (active)
same,Potency,[2],3.35 µM (active)
same,Potency,[3],2.37 µM (active)
same,Potency,[5],inactive
same,Potency,[6],inactive
same,Potency,[7],inactive
same,Potency,[8],inactive
same,Potency,[9],inactive
same,Potency,[10],inactive
same,Potency,Aromatase (Homo sapiens),inactive
CCCCC/C=C\C/C=C\C/C=C\C/C=C\CCCC(=O)NCC(=O)O,"viability change, negative = cytotoxic",[1],-8.97% [at 7.04 µM]
same,"activity change, negative = cytotoxicity",[13],16.5% [at 8.52 µM]
same,"activity change, negative = cytotoxicity",[3],4.36% [at 8.55 µM]
same,"viability change, negative = cytotoxic",[5],-2.98% [at 8.47 µM]
same,"activity, negative = inhibition",[16],6.65% [at 8.44 µM]
same,activation,[7],2.19% [at 8.08 µM]
same,"activity, negative = inhibition",[8],-29.7% [at 6.71 µM]
same,"activity, negative = cytotoxicity",[9],-15.9% [at 6.72 µM]
same,activation,[10],-3.03% [at 6.71 µM]
same,activation,[11],2.37% [at 8.47 µM]
same,"activity change, negative = cytotoxicity",[12],0.607% [at 8.47 µM]
same,"activity, negative = inhibition",Aromatase (Homo sapiens),4.53% [at 8.47 µM]
CCO/N=C(\CC)C1=C(O)CC(c2c(C)cc(C)cc2C)CC1=O (stereo not drawn),Potency,[1],inactive
same,Potency,[13],48.5 µM (active)
same,Potency,[2],51.4 µM (active)
same,Potency,[3],62.5 µM (active)
same,Potency,[5],inactive
same,Potency,[7],inactive
same,Potency,[9],inactive
same,Potency,[10],inactive
same,Potency,[11],inactive
same,Potency,Aromatase (Homo sapiens),inactive
ClC1(Cl)C2(Cl)C3(Cl)C4(Cl)C(Cl)(Cl)C5(Cl)C3(Cl)C1(Cl)C5(Cl)C24Cl (stereo not drawn),Potency,[1],inactive
same,Potency,[13],inactive
same,Potency,[3],inactive
same,Potency,[4],inactive
same,Potency,[5],inactive
same,Potency,[15],inactive
same,Potency,[6],inactive
same,Potency,[7],inactive
same,Potency,[8],inactive
same,Potency,[9],inactive
same,Potency,[10],inactive
same,Potency,[11],inactive
same,Potency,[12],inactive
same,Potency,Aromatase (Homo sapiens),inactive
CN(C)CCc1c[nH]c2ccccc12,Potency,[1],inactive
same,Potency,[2],inactive
same,Potency,[3],inactive
same,Potency,[4],inactive
same,Potency,[5],inactive
same,Potency,[6],inactive
same,Potency,[16],inactive
same,Potency,[7],inactive
same,Potency,[9],inactive
same,Potency,[12],inactive
N#Cc1c2ccccc2cc2ccccc12,Potency,[1],inactive
same,Potency,[2],inactive
same,Potency,[3],inactive
same,Potency,[4],inactive
same,Potency,[5],inactive
same,Potency,[15],inactive
same,Potency,[16],inactive
same,Potency,[7],inactive
same,Potency,[9],inactive
same,Potency,Aromatase (Homo sapiens),inactive
CNC(=O)CSP(=O)(OC)OC,Potency,[1],inactive
same,Potency,[13],inactive
same,Potency,[3],inactive
same,Potency,[4],inactive
same,Potency,[5],inactive
same,Potency,[6],inactive
same,Potency,[16],inactive
same,Potency,[7],inactive
same,Potency,[8],inactive
same,Potency,[9],inactive
same,Potency,[10],inactive
same,Potency,[11],inactive
same,Potency,[18],inactive
same,Potency,[12],inactive
same,Potency,Aromatase (Homo sapiens),inactive
